Assay results: PubChem BioAssay AID1159580 (chemical genetic matrix, 2015)
“And” between values parts separate entries of the source, which are not always exact repeats. Equal values may be shown once. About 2,000 (36%) of roughly 5,500 compounds were called active. Inconclusive results (about 18%) are left out. Rule as the data show it: active = normalized growth mostly below about 0.91 (no sharp cut-off); inconclusive = no clear call, values can overlap the other calls; inactive = mostly above about 0.92. Some of the results follow.

Test: chemical genetic growth profiling, strain panel (AID 1159580);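 also: tested at 20 µM; growth read once vehicle control cultures reached saturation at 30 °C; 1 = growth at the plate median or of vehicle wells; lower values mean less growth of the strain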
Conditions: S. cerevisiae deletion strains, growth OD

Measured: normalized growth

C[C@@H]1CC2C3C[C@H](F)C4=CC(=O)C=C[C@]4(C)[C@@]3(F)[C@@H](O)C[C@]2(C)[C@@]1(O)C(=O)COC(=O)C(C)(C)C (some centres not stated)
inactive: locus YAL021C, strain ccr4, active compounds read low 0.995 | locus YAL026C, strain drs2, active compounds read low 1 | locus YAL030W, strain snc1, active compounds read low 0.98 | locus YBL061C, strain skt5, active compounds read low 0.994 | locus YBR009C, strain hhf1, active compounds read low 0.972 | locus YBR021W, strain FUR4, active compounds read low 1.01 | locus YBR023C, strain chs3, active compounds read low 0.983 | locus YBR171W, strain sec66, active compounds read low 0.998 | locus YBR229C, strain ROT2, active compounds read low 1 | locus YBR231C, strain swc5, active compounds read low 0.98 | locus YBR279W, strain paf1, active compounds read low 0.986 | locus YCL011C, strain gbp2, active compounds read low 1.01 | locus YCL016C, strain dcc1, active compounds read low 0.995 | locus YCL029C, strain bik1, active compounds read low 0.992 | locus YCL069W, strain vba3, active compounds read low 1 | locus YCR088W, strain abp1, active compounds read low 1.01 | locus YDL005C, strain med2, active compounds read low 1 | locus YDL035C, strain GPR1, active compounds read low 0.982 | locus YDL040C, strain nat1, active compounds read low 0.985 | locus YDL074C, strain BRE1, active compounds read low 1 | locus YDL101C, strain DUN1, active compounds read low 1.01 | locus YDL134C, strain PPH21, active compounds read low 0.98 | locus YDL185W, strain tfp1, active compounds read low 1 | locus YDL192W, strain arf1, active compounds read low 1.01 | locus YDR001C, strain nth1, active compounds read low 0.998 | locus YDR069C, strain doa4, active compounds read low 0.991 | locus YDR101C, strain arx1, active compounds read low 0.97 | locus YDR137W, strain rgp1, active compounds read low 1 | locus YDR150W, strain NUM1, active compounds read low 0.999 | locus YDR159W, strain sac3, active compounds read low 0.991 | locus YDR162C, strain NBP2, active compounds read low 0.987 | locus YDR195W, strain ref2 0.911 | locus YDR297W, strain sur2, active compounds read low 0.993 | locus YDR318W, strain mcm21, active compounds read low 1.01 | locus YDR334W, strain swr1, active compounds read low 1 | locus YDR335W, strain msn5, active compounds read low 0.995 | locus YDR388W, active compounds read low 1.01 | locus YDR392W, strain spt3, active compounds read low 1 | locus YDR502C, strain sam2, active compounds read low 1 | locus YEL003W, strain gim4, active compounds read low 1 | locus YEL037C, strain rad23, active compounds read low 0.994 | locus YEL061C, strain CIN8 (second series), active compounds read low 1.01 | locus YEL061C, strain CIN8, active compounds read low 1 | locus YER015W, strain faa2, active compounds read low 0.996 | locus YER016W, strain bim1, active compounds read low 0.99 | locus YER110C, active compounds read low 1.02 | locus YER111C, strain swi4, active compounds read low 0.999 | locus YER155C, strain BEM2 (second series), active compounds read low 0.991 | locus YER155C, strain BEM2, active compounds read low 1.01 | locus YER167W, strain BCK2, active compounds read low 0.997 | locus YFR010W, strain ubp6, active compounds read low 0.997 | locus YGL078C, strain dbp3, active compounds read low 1.01 | locus YGL086W, strain mad1, active compounds read low 0.983 | locus YGL167C, strain pmr1, active compounds read low 0.989 | locus YGL173C, strain kem1, active compounds read low 0.994 | locus YGL227W, strain vid30, active compounds read low 1.01 | locus YGL240W, strain doc1, active compounds read low 0.971 | locus YGL248W, strain PDE1, active compounds read low 1.01 | locus YGL253W, strain hxk2, active compounds read low 1.01 | locus YGR135W, strain pre9, active compounds read low 1.05 | locus YGR252W, strain gcn5, active compounds read low 1.06 | locus YHR013C, strain ard1, active compounds read low 0.965 | locus YHR027C, strain rpn1, active compounds read low 0.998 | locus YHR030C, strain SLT2, active compounds read low 1 and 0.992 | locus YHR079C, strain IRE1 (second series), active compounds read low 1 | locus YHR079C, strain IRE1, active compounds read low 0.972 | locus YHR094C, strain hxt1, active compounds read low 1.01 | locus YHR129C, strain ARP1, active compounds read low 1.01 | locus YHR142W, strain chs7, active compounds read low 1.01 | locus YHR200W, strain rpn10, active compounds read low 1 | locus YIL066C, strain RNR3, active compounds read low 0.997 | locus YIL073C, strain SPO22, active compounds read low 0.995 | locus YIL125W, strain kgd1, active compounds read low 1 | locus YIR030C, strain dcg1, active compounds read low 1 | locus YJL092W, strain hpr5, active compounds read low 1 | locus YJL095W, strain BCK1 (second series), active compounds read low 0.989 | locus YJL095W, strain BCK1, active compounds read low 1.03 and 0.963 | locus YJL115W, strain asf1, active compounds read low 0.993 | locus YJL129C, strain trk1, active compounds read low 1 | locus YJL134W, strain LCB3, active compounds read low 1 | locus YJL154C, strain vps35, active compounds read low 0.997 | locus YJL164C, strain tpk1, active compounds read low 0.989 | locus YJL166W, strain qcr8, active compounds read low 0.966 | locus YJL168C, strain set2, active compounds read low 1.01 | locus YJL187C, strain SWE1 (second series), active compounds read low 1 | locus YJR043C, strain POL32, active compounds read low 0.983 | locus YJR066W, strain TOR1, active compounds read low 0.944
